{"source": "PubChem BioAssay (Tox21)", "key": {"[1]": {"assay": "qHTS assay to identify small molecule HDAC inhibitors (AID 1259364); also: nearly all actives have a fitted effect of over 45% in size; also: potency is read from the fitted curve at half-maximal effect; as to activity change, negative = inhibition: top concentration of the series differs between compounds", "how_it_was_run": "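Read-out: luminescence of HDAC-Glo I/II reagent, 30 min RT, reflecting class I/II deacetylase activity in whole HCT-116 cells pre-exposed 2 h to DMSO-dissolved compounds.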"}, "[2]": {"assay": "qHTS assay to identify small molecule HDAC inhibitors - cell viability counter screen (AID 1259365); also: nearly all actives have a fitted effect of over 50% in size; also: potency is read from the fitted curve at half-maximal effect; as to activity change, negative = cytotoxicity: series mostly up to about 92 µM", "how_it_was_run": "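After overnight seeding at 1,500 cells per well, wild-type HCT-116 cultures took up compounds in DMSO for 2hr at 37 C. Viable cell content came from luminescence with CellTiter-Glo.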"}, "[3]": {"assay": "qHTS assay to identify small molecule agonists of the sonic hedgehog signaling (Shh) pathway - cell viability counter screen (AID 1259366); also: nearly all actives have a fitted effect of over 50% in size; also: potency is read from the fitted curve at half-maximal effect", "how_it_was_run": "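Same-well cytotoxicity read. Gli1-Luc reporter 3T3 cells; compounds 24hr, 37C/5% CO2; CellTiter-Fluor fluorescence.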"}, "[4]": {"assay": "qHTS assay to identify small molecule antagonists of the sonic hedgehog signaling (Shh) pathway - cell viability counter screen (AID 1259367); also: nearly all actives have a fitted effect of over 55% in size; also: potency is read from the fitted curve at half-maximal effect", "how_it_was_run": "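Using CellTiter-Fluor, viability of Gli1-Luc reporter 3T3 cells is read by fluorescence in the wells used for the Shh luciferase assay. Treatment lasts 23 hr with conditioned medium, then reagent 1 hr at 37C.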"}, "[5]": {"assay": "qHTS assay to identify small molecule agonists of the sonic hedgehog signaling (Shh) pathway (AID 1259368; calls by dose curve;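 also: NIH/3T3-derived 3T3Gli1-Luc cells carrying a stable Gli1-driven firefly luciferase reporter; series mostly up to about 92 µM; nearly all actives have a fitted effect of over 15% in size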)", "how_it_was_run": "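A Gli1 transcriptional response element controlled firefly luciferase in 3T3Gli1-Luc cells. Compounds and a positive control were added 4 hr after plating, and cells were incubated a further 24 hr at 37 C before luminescence detection.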"}, "[6]": {"assay": "qHTS assay to identify small molecule antagonists of the sonic hedgehog signaling (Shh) pathway (AID 1259369; calls by dose curve; also: nearly all actives have a fitted effect of over 45% in size; also: potency is read from the fitted curve at half-maximal effect)", "how_it_was_run": "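For antagonist detection, the reporter line received test compounds together with conditioned medium, incubated 24hr at 37 C, 5% CO2, then luminescence was recorded following 30min room-temperature luciferase reagent incubation.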"}, "[7]": {"assay": "qHTS assay to identify small molecule phospholipidosis (PLD) inducers (AID 1259344; active = well fitted curve in the direction sought with a large enough effect; an effect the other way counts as inactive or inconclusive)", "how_it_was_run": "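Fluorescent phospholipid staining (LipidTOX Red) measured by automated microscopy in fixed HepG2 cells after 24 h treatment; nuclei counterstained with Hoechst 33342; amiodarone as reference inducer.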"}, "[8]": {"molecular_target": "Estrogen receptor (Homo sapiens) (UniProt P03372)", "sequence (P03372 whole entry, looked up)": "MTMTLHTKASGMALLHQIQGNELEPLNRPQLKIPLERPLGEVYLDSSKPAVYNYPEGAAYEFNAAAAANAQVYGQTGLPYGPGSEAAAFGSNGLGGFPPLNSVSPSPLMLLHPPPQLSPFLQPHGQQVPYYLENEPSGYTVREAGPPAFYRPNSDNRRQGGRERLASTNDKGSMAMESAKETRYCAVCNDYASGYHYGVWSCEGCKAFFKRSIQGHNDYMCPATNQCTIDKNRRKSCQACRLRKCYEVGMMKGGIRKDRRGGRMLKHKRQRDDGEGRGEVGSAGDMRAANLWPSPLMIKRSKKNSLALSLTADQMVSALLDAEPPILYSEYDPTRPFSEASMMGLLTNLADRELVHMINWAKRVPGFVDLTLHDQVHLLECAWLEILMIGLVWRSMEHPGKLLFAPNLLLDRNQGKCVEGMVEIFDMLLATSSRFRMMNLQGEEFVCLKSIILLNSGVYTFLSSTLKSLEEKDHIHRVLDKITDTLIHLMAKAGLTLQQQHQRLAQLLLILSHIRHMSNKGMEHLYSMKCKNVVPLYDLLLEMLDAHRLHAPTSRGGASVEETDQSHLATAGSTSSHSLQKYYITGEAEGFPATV", "assay": "qHTS assay to identify small molecule antagonists of the estrogen receptor alpha (ER-alpha) signaling pathway using the BG1 cell line in the presence of 0.1 nM 17-beta-estradiol (AID 1259244); also: nearly all actives have a fitted effect of over 50% in size; also: potency is read from the fitted curve at half-maximal effect", "how_it_was_run": "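Estradiol at 0.1 nM (final) stimulates the endogenous ER-alpha of VM7Luc4E2 cells carrying an ERE-driven luciferase; compounds are co-incubated 22 h at 37C and luciferase output quantified by luminescence.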"}, "[9]": {"molecular_target": "Estrogen receptor beta (Homo sapiens) (UniProt Q92731)", "sequence (Q92731 whole entry, looked up)": "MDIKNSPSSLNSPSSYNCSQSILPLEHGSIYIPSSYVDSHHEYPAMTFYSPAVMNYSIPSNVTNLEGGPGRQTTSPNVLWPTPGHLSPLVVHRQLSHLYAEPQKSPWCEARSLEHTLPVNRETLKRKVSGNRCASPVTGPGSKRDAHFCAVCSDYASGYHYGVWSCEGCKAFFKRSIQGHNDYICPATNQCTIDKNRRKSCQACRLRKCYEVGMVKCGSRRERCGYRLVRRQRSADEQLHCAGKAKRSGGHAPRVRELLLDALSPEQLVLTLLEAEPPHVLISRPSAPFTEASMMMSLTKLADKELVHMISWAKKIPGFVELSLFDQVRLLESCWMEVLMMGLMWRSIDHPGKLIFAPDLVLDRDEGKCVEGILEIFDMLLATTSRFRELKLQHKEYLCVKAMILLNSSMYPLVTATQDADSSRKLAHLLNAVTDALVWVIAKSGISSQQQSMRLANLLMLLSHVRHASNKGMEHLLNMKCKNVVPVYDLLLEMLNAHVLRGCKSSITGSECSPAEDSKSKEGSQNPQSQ", "assay": "qHTS assay to identify small molecule agonists of the estrogen receptor beta (ER-beta) signaling pathway (AID 1259377; active = well fitted activation curve with a large enough effect in the signal ratio in the repeat runs, not every such curve was filed as active; the % refers to the signal ratio)", "how_it_was_run": "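Read-out: beta-lactamase FRET fluorescence. Cell line: ER-beta-UAS-bla HEK293T in 2% charcoal-stripped FBS. Exposure: 16 hr at 37C. Substrate step: 2 h at room temperature.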"}}, "note": "Values without a mark were called inactive. Records with an inconclusive call do not appear. A call without a number means that no potency is given here. The source made the active and inactive calls. Unless noted, calls follow the shape of the dose curve; as a rule, active = well fitted curve in the direction sought with a large enough effect in the repeat runs; inconclusive = weak or mixed curves; inactive = no such curve, though single readings can be large; an effect the other way counts as inactive or inconclusive.", "data": [{"smiles": "CCC(=O)C(=O)CC", "values": [{"measurement": "Potency", "setting": "[1]", "value": "inactive"}, {"measurement": "Potency", "setting": "[2]", "value": "inactive"}, {"measurement": "Potency", "setting": "[3]", "value": "inactive"}, {"measurement": "Potency", "setting": "[4]", "value": "inactive"}, {"measurement": "Potency", "setting": "[5]", "value": "inactive"}, {"measurement": "Potency", "setting": "[6]", "value": "inactive"}]}, {"smiles": "CC(C)(C)c1ccc(C(O)CCCN2CCC(C(O)(c3ccccc3)c3ccccc3)CC2)cc1", "note": "(centres undefined)", "values": [{"measurement": "Potency", "setting": "[7]", "value": "inactive"}, {"measurement": "Potency", "setting": "[1]", "value": "inactive"}, {"measurement": "Potency", "setting": "[3]", "value": "26.6 µM (active)"}, {"measurement": "Potency", "setting": "[4]", "value": "inactive"}, {"measurement": "Potency", "setting": "[5]", "value": "inactive"}]}, {"smiles": "NC[C@H]1O[C@H](O[C@H]2[C@H](O[C@@H]3O[C@H](CO)[C@@H](O)[C@H]3O)C(O)[C@H](N)C[C@@H]2N)[C@H](N)[C@@H](O)[C@@H]1O", "note": "(some centres undefined)", "values": [{"measurement": "Potency", "setting": "[7]", "value": "inactive"}, {"measurement": "activity change, negative = inhibition", "setting": "[1]", "value": "-0.407% [at 8.39 µM]"}, {"measurement": "viability change, negative = cytotoxic", "setting": "[3]", "value": "2.25% [at 8.39 µM]"}, {"measurement": "viability change, negative = cytotoxic", "setting": "[4]", "value": "-1.51% [at 8.39 µM]"}, {"measurement": "activity change", "setting": "[5]", "value": "-1.1% [at 8.39 µM, active compounds read high]"}, {"measurement": "activity change, negative = inhibition", "setting": "[6]", "value": "-6.57% [at 8.39 µM]"}]}, {"smiles": "Nc1nc(-c2ccccc2)cs1", "values": [{"measurement": "Potency", "setting": "[1]", "value": "21.6 µM (active)"}, {"measurement": "Potency", "setting": "[2]", "value": "inactive"}, {"measurement": "Potency", "setting": "[3]", "value": "inactive"}, {"measurement": "Potency", "setting": "[4]", "value": "inactive"}, {"measurement": "Potency", "setting": "[5]", "value": "inactive"}]}, {"smiles": "COc1ccc2cc1Oc1ccc(cc1)C[C@H]1c3c(cc4c(c3Oc3cc5c(cc3OC)CCN(C)[C@@H]5C2)OCO4)CCN1C", "values": [{"measurement": "Potency", "setting": "[1]", "value": "inactive"}, {"measurement": "Potency", "setting": "[2]", "value": "inactive"}, {"measurement": "Potency", "setting": "[3]", "value": "11.9 µM (active)"}, {"measurement": "Potency", "setting": "[4]", "value": "15 µM (active)"}, {"measurement": "Potency", "setting": "[5]", "value": "inactive"}, {"measurement": "Potency", "setting": "[6]", "value": "3.76 µM (active)"}]}, {"smiles": "O=C(O)CN(CCN(CC(=O)O)CC(=O)O)CC(=O)O", "values": [{"measurement": "Potency", "setting": "[7]", "value": "inactive"}, {"measurement": "activity change, negative = inhibition", "setting": "[1]", "value": "2.84% [at 3.27 µM]"}, {"measurement": "activity change, negative = cytotoxicity", "setting": "[2]", "value": "0.173% [at 3.27 µM]"}, {"measurement": "viability change, negative = cytotoxic", "setting": "[3]", "value": "3.2% [at 3.27 µM]"}, {"measurement": "viability change, negative = cytotoxic", "setting": "[4]", "value": "-2.72% [at 3.27 µM]"}, {"measurement": "activity change", "setting": "[5]", "value": "0.474% [at 3.27 µM, active compounds read high]"}, {"measurement": "activity change, negative = inhibition", "setting": "[6]", "value": "12.7% [at 3.27 µM]"}]}, {"smiles": "CN(C)C(=O)COC(=O)Cc1ccc(OC(=O)c2ccc(N=C(N)N)cc2)cc1", "values": [{"measurement": "Potency", "setting": "[7]", "value": "inactive"}, {"measurement": "Potency", "setting": "[1]", "value": "0.0376 µM (active)"}, {"measurement": "Potency", "setting": "[2]", "value": "inactive"}, {"measurement": "Potency", "setting": "[3]", "value": "inactive"}, {"measurement": "Potency", "setting": "[5]", "value": "inactive"}, {"measurement": "Potency", "setting": "[6]", "value": "inactive"}]}, {"smiles": "O=c1c(O)c(-c2ccc(O)cc2O)oc2cc(O)cc(O)c12", "values": [{"measurement": "Potency", "setting": "[8]", "value": "inactive"}, {"measurement": "Potency", "setting": "[3]", "value": "inactive"}, {"measurement": "Potency", "setting": "[4]", "value": "45.7 µM (active)"}, {"measurement": "Potency", "setting": "[5]", "value": "inactive"}]}, {"smiles": "CCc1oc2ccccc2c1C(=O)c1cc(I)c(O)c(I)c1", "values": [{"measurement": "Potency", "setting": "[7]", "value": "inactive"}, {"measurement": "Potency", "setting": "[1]", "value": "inactive"}, {"measurement": "Potency", "setting": "[2]", "value": "inactive"}, {"measurement": "Potency", "setting": "[3]", "value": "inactive"}, {"measurement": "Potency", "setting": "[4]", "value": "inactive"}, {"measurement": "Potency", "setting": "[5]", "value": "inactive"}]}, {"smiles": "O=C(O)c1cc(O)c2ccccc2c1O", "values": [{"measurement": "Potency", "setting": "[8]", "value": "27.3 µM (active)"}, {"measurement": "Potency", "setting": "[2]", "value": "21.7 µM (active)"}, {"measurement": "Potency", "setting": "[3]", "value": "9.69 µM (active)"}, {"measurement": "Potency", "setting": "[4]", "value": "13.7 µM (active)"}, {"measurement": "Potency", "setting": "[5]", "value": "inactive"}, {"measurement": "Potency", "setting": "[9]", "value": "inactive"}]}, {"smiles": "CCOC(=O)c1ccc(C2CCC(NC[C@H](O)COc3ccc(O)c(NS(C)(=O)=O)c3)CC2)cc1", "note": "(some centres undefined)", "values": [{"measurement": "Potency", "setting": "[1]", "value": "inactive"}, {"measurement": "Potency", "setting": "[2]", "value": "inactive"}, {"measurement": "Potency", "setting": "[4]", "value": "50.2 µM (active)"}, {"measurement": "Potency", "setting": "[5]", "value": "inactive"}, {"measurement": "Potency", "setting": "[9]", "value": "inactive"}]}, {"smiles": "Nc1ccc(NCCO)c([N+](=O)[O-])c1", "values": [{"measurement": "Potency", "setting": "[1]", "value": "inactive"}, {"measurement": "Potency", "setting": "[2]", "value": "inactive"}, {"measurement": "Potency", "setting": "[5]", "value": "inactive"}, {"measurement": "Potency", "setting": "[9]", "value": "inactive"}]}, {"smiles": "COc1ccc(NC(=O)CC(C)=O)cc1", "values": [{"measurement": "Potency", "setting": "[3]", "value": "inactive"}, {"measurement": "Potency", "setting": "[4]", "value": "inactive"}, {"measurement": "Potency", "setting": "[5]", "value": "inactive"}, {"measurement": "Potency", "setting": "[6]", "value": "inactive"}, {"measurement": "Potency", "setting": "[9]", "value": "inactive"}]}, {"smiles": "C=C(C)C(=O)OCCCCCCCCCC", "values": [{"measurement": "Potency", "setting": "[1]", "value": "inactive"}, {"measurement": "Potency", "setting": "[2]", "value": "inactive"}, {"measurement": "Potency", "setting": "[4]", "value": "54.9 µM (active)"}, {"measurement": "Potency", "setting": "[5]", "value": "inactive"}, {"measurement": "Potency", "setting": "[6]", "value": "13.8 µM (active)"}]}, {"smiles": "O=C1NC(=O)[C@@H]2CC=CC[C@H]12", "values": [{"measurement": "Potency", "setting": "[1]", "value": "inactive"}, {"measurement": "Potency", "setting": "[3]", "value": "inactive"}, {"measurement": "Potency", "setting": "[5]", "value": "inactive"}]}]}
